Bioassay records: PubChem, National Center for Advancing Translational Sciences (NCATS)
D2 ag-1: HTS Assay for Allosteric Agonists of the Human D2 Dopamine Receptor: Primary Screen for Agonists | D(2) dopamine receptor (Homo sapiens), P14416 | HEK293 T-REx D2 cells, calcium flux agonist mode | activation, % at 2 µM | 340,000 tested, 0.53% active | AID 485358, 2010;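 active = activation over 3 SD above normal in the single-dose calcium agonist read, cut at about 30% in these data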
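Agonism is scored from calcium flux in a force-coupled, inducible HEK293 cell line expressing D2, read kinetically for 180 s after compound addition against dopamine controls.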
D2 PAM-1: Beta-Arrestin HTS for Positive Allosteric Modulators of the Human D2 Dopamine Receptor: Potentiators; D(2) dopamine receptor (Homo sapiens), P14416; DiscoveRx D2 beta-arrestin cells, luminescence, 90 min; 100% = 57 uM dopamine signal; potentiation, % (test concentration not listed); 360,000 tested, 0.23% active; AID 624464, 2012; in the data active = potentiation above about 50%; inconclusive = mostly about 30% to 49%
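D2 cells co-treated with compound plus 50 nM dopamine (EC20) for 90 min at 37 deg C to detect potentiation. Beta-arrestin recruitment was read as enzyme-fragment luminescence after 1 h at ambient temperature. Full response was set by 57 uM dopamine.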
D2 PAM-2: HTS Assay for Positive Allosteric Modulators of the Human D2 Dopamine Receptor: Primary Screen for Potentiators; HEK293 T-REx D2, calcium flux, EC20 dopamine potentiation; potentiation, % at 10 µM; 340,000 tested, 0.34% active;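 active = potentiation over 3 SD above the plate norm, cut at about 30% in these data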
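Tetracycline-induced HEK293 T-REx cells force-coupled to calcium signalling expressed D2; compounds were pin-added after a 10 s baseline, read kinetically 180 s, then an EC20 dopamine challenge followed with a further 180 s calcium read.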
D2 ag-2: Beta-Arrestin HTS for Positive Allosteric Modulators of the Human D2 Dopamine Receptor: Agonists. D(2) dopamine receptor (Homo sapiens), P14416. DiscoveRx PathHunter D2 beta-arrestin, luminescence, 90 min; 100% = 57 uM dopamine signal. activation, % (concentration not given with the values). 360,000 tested, 0.084% active. AID 624465, 2012; in the data active = activation above about 40%; inconclusive = between about 15% and that limit
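Agonist mode: compounds alone added to overnight-plated D2 PathHunter cells for 90 min at 37 C, with 57 uM final dopamine (EC100) defining full response. Beta-arrestin recruitment detected by chemiluminescent reagent, read after 1 h at ambient temperature.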
D2 antagonist: HTS Assay for Allosteric Antagonists of the Human D2 Dopamine Receptor: Primary Screen for Antagonists; D(2) dopamine receptor (Homo sapiens), P14416; HEK293 TREx D2 cells, calcium flux, dopamine EC80; inhibition, % at 10 µM; 340,000 tested, 2% active; in the data active = inhibition above about 30%; inactive = below that, where a call was filed
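Antagonism is scored as inhibition of an EC80 dopamine-evoked calcium signal in a force-coupled, tetracycline-inducible HEK293 T-REx D2 line, with compound present 180 s before agonist.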
D3 ag: qHTS of D3 Dopamine Receptor Agonist: D3 Dopamine Receptor B-arrestin Agonist Confirmatory Assay; Potency, µM (highest dose often 76.9 µM), most hits filed as activators; 2,300 tested, 4% active; shares compounds with D2 ag-1; DiscoveRx D3 beta-arrestin cells, luminescence, 90 min; AID 720506, 2013; note: nearly all actives have a fitted effect of over 70% in size
Target sequence (P35462 whole entry, looked up): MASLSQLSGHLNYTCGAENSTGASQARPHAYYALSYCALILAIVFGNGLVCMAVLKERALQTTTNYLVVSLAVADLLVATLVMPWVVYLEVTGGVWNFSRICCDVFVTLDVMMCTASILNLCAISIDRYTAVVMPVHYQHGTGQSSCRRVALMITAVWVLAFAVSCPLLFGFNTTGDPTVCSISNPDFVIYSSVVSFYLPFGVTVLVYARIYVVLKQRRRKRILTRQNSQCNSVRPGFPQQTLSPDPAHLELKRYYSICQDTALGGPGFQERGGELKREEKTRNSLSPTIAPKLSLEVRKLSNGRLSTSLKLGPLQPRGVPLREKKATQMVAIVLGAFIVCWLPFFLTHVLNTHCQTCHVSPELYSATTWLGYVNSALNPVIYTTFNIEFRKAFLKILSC
D2 ag-3: qHTS of D3 Dopamine Receptor Agonist: D2 Dopamine Receptor B-arrestin Agonist Counterscreen | shares compounds with D2 ag-1 | DiscoveRx PathHunter D2 beta-arrestin, luminescence, 90 min; response scale: percent relative to full dopamine signal | Potency, µM (titrated, usually from 76.9 µM), most hits filed as activators | 2,300 tested, 5.9% active; note: nearly all actives have a fitted effect of over 70% in size
Of the large screens only hits and unclear results are named; the others gave an inactive call (follow-up assays come after a bar, where shown). Compounds with a hit are over-represented: about 2.4% of the library has one in this group of screens. Unless noted, calls come from the whole dose curve; as a rule, active = well fitted activation curve with a large enough effect; inconclusive = small, poorly fitted or top-dose-only effect; inactive = flat fitted curve, though single readings scatter.

O=C1c2ccccc2-c2c1nc1c([n+]2[O-])CCCC1	none | D3 ag inactive | D2 ag-3 inactive
COc1ccc(OCC(=O)N2CCN(Cc3ccc4c(c3)OCO4)CC2)cc1	none
O=C1CC(c2ccc(C(F)(F)F)cc2)c2c(c3ccccc3oc2=O)O1 (stereo unspecified)	none (no result: D2 PAM-1, D2 ag-2, D2 antagonist)
CN1CCN(Cc2nc3ccccc3n2C)CC1	none
NCC(O)c1cc(O)c(O)cc1F (stereo unspecified)	D2 ag-1 67, D2 antagonist 81 | D3 ag inactive | D2 ag-3 13µM
Cc1ccc(-c2cc(-c3ccc(C)cc3)[n+](-c3ccccc3)c(-c3ccc(C)cc3)c2)cc1	D2 antagonist 49 | D3 ag inactive | D2 ag-3 inactive
N#C/C(N)=C(/N)C#N	none | D3 ag inactive | D2 ag-3 inactive
CCn1c(CN2CCN(C)CC2)nc2ccccc21	none (no result: D2 PAM-1, D2 PAM-2, D2 ag-2, D2 antagonist)
N#Cc1ccccc1NC(=O)c1cccn(Cc2ccccc2)c1=O	none (no result: D2 PAM-1, D2 ag-2, D2 antagonist)
COc1ccc2[nH]cc(CCNCc3cccnc3)c2c1	none
Cc1cccc(NC(=O)Cn2cc(C(=O)c3ccccc3)c3ccccc32)c1C	none (no result: D2 PAM-1, D2 ag-2, D2 antagonist)
CC1(C)CN=C(Nc2ccc(F)c(Cl)c2)S1	none
CC(CCc1ccccc1)NC(C)C(O)c1ccc(O)cc1 (stereo unspecified)	D2 ag-1 71, D2 antagonist 64 | D3 ag inactive | D2 ag-3 inactive
COc1ccccc1N1CCN(Cc2ccc(F)cc2)CC1	D2 ag-1 38, D2 antagonist 76 | D3 ag inactive | D2 ag-3 inactive
COc1cccc(-n2c(/C=C/c3ccccc3O)nc3ccccc3c2=O)c1	none (no result: D2 PAM-1, D2 PAM-2, D2 ag-2, D2 antagonist)
COc1cc2c3c(c1OC)-c1cc(O)ccc1CC3NCC2 (stereo unspecified)	none | D3 ag inactive | D2 ag-3 inactive
CCCCOCCCN1C(C)=CC(=C2C(=O)NC(=S)NC2=O)C=C1C	none | D3 ag inactive | D2 ag-3 inactive
O=c1[nH]c2ccccc2n1C1CCN(C(CCc2ccccc2)c2nnnn2C2CCCC2)CC1 (stereo unspecified)	D2 ag-2 inconclusive (no result: D2 ag-1, D2 PAM-2, D2 antagonist)
COc1ccc(CN2CCN(c3ccccc3)CC2)c(C)c1C	D2 ag-1 63, D2 antagonist 65 | D3 ag inactive | D2 ag-3 inactive
NCCc1ccc(O)cc1	D2 ag-1 51, D2 antagonist 47 | D3 ag inconclusive | D2 ag-3 inactive
COc1ccc(-c2nc(CN3C(=O)CN=C(c4ccccc4)c4cc(Cl)ccc43)c(C)o2)cc1	none (no result: D2 PAM-1, D2 PAM-2, D2 ag-2, D2 antagonist)
Cc1ccc2c(c1)C1CN(C)CCC1N2C(=O)/C=C/c1ccc2c(c1)OCO2 (stereo unspecified)	none
COc1ccc(OCC(=O)N2CCN(Cc3cccc(OC)c3OC)CC2)cc1	none (no result: D2 ag-1, D2 PAM-1, D2 ag-2, D2 antagonist)
Clc1ccccc1N1CCN(Cc2ccc3c(c2)OCO3)CC1	D2 ag-1 71, D2 antagonist 60 | D3 ag inactive | D2 ag-3 inconclusive
O=C(NC(=S)N1CC1)c1ccccc1	none (no result: D2 ag-1, D2 PAM-2, D2 antagonist)
Clc1ccc2c(c1)C(c1ccccc1Cl)=NCc1nnc(N3CCN(CCOc4ccccc4)CC3)n1-2	D2 ag-1 58, D2 antagonist 65 | D3 ag inconclusive | D2 ag-3 inactive
Fc1ccccc1N1CCN(Cc2ccc3c(c2)OCO3)CC1	D2 ag-1 78, D2 ag-2 42, D2 antagonist 88 | D3 ag inconclusive | D2 ag-3 inconclusive
CCCCCc1nc2ccccc2c(=O)n1-c1ccc(C)cc1	none (no result: D2 PAM-1, D2 ag-2, D2 antagonist)
COc1cc(OC)c(OC)cc1CN1CCN(C(=O)COc2ccc3ccccc3c2)CC1	none
CCOC(=O)C1CCN(Cc2ccc(Cl)nc2)CC1	D2 ag-1 47, D2 antagonist 47 | D3 ag inactive | D2 ag-3 inactive
CCN1CCN(c2ccc(N)cc2C)CC1	none
Fc1ccccc1N1CCN(Cc2c(F)cccc2F)CC1	D2 ag-1 36 | D3 ag inactive | D2 ag-3 inactive
Cc1ccccc1N1CCN(Cc2ccc3c(c2)OCO3)CC1	D2 antagonist 83 | D3 ag inactive | D2 ag-3 inactive
CC(C(N)=O)N1CC(c2ccccc2)CC1=O (stereo unspecified)	D2 ag-1 45 | D3 ag inactive | D2 ag-3 inactive
COC(=O)C1=C(c2cc3ccccc3s2)C[C@@H]2CC[C@H]1N2C	D2 antagonist 58 | D3 ag inactive | D2 ag-3 inactive
COC(=O)C1=C(c2ccc(OC(F)(F)F)cc2)C[C@@H]2CC[C@H]1N2C(=O)N1CCCC1	none
O=P(CN1CCN(c2ccccc2)CC1)(N1CCCCC1)N1CCCCC1	D2 antagonist 37 | D3 ag inactive | D2 ag-3 inactive
CC(C)(C)n1nnnc1C(c1cccc2ccccc12)N1CCC2(CC1)C(=O)NCN2c1ccccc1 (stereo unspecified)	none (no result: D2 ag-1, D2 PAM-2, D2 antagonist)
CCCOc1ccc(C2SCC(=O)Nc3c2c(C)nn3-c2cccc(C)c2)cc1OC (stereo unspecified)	none (no result: D2 PAM-1, D2 ag-2, D2 antagonist)
CC(C)(C)c1cc(C=C(C#N)C#N)cc(C(C)(C)C)c1O	none | D3 ag inconclusive | D2 ag-3 inactive
CCn1ccnc1CN1CCCC(C(=O)c2ccc(SC)cc2)C1 (stereo unspecified)	none
COc1ccc(CN2CCN(c3ccccc3F)CC2)cc1O	none (no result: D2 ag-1, D2 PAM-2, D2 antagonist) | D3 ag inactive | D2 ag-3 inactive
CCCc1ccc(OCC(=O)Nc2ccc(Cl)cc2C(=O)c2ccccc2)cc1	none (no result: D2 PAM-1, D2 ag-2, D2 antagonist)
c1ccc(C2CC2)c(OCC2=NCCN2)c1	D2 antagonist 47 | D3 ag inactive | D2 ag-3 inactive
CNC(=S)NC1CC2CCCC(C1)N2CC(C)C (stereo unspecified)	none (no result: D2 ag-1, D2 PAM-2, D2 antagonist)
CCCOC(=O)c1ccccc1C(=O)OCCC	none | D3 ag inactive | D2 ag-3 inactive
COc1ccc(OC)c(NC(=O)Cn2cc(C(=O)c3ccccc3F)c3ccccc32)c1	none (no result: D2 PAM-1, D2 ag-2, D2 antagonist)
